Screening data from PubChem.
aSyn 5UTR act – Activators via SNCA 5'UTR binding, MLPCN. alpha-synuclein 5'UTR reporter, activators screen. 300,000 compounds, 7.1% hits. activity score, % (tested at 7.5 µM), hits read low; in the data active means activity score below about -60%
Starred values were filed as active, the others as inactive. Only a sample is shown.

SMILES	aSyn 5UTR act
Cc1cccc(C(=O)NC2=NCCS2)c1	-56.3*
Cn1c(NC(=O)c2cccnc2)nc2ccccc21	-101.3*
COC(=O)Cn1c(=NC(=O)c2ccc(Cl)s2)sc2cc(C)ccc21	-184.1*
Cc1sc(NC(=O)C2=COCCO2)c(C(N)=O)c1C	-62.4*
COc1cccc(C2=N/C(=C\N(C)C)C(=O)O2)c1	-133.0*
Cc1cccnc1Nc1nc(-c2ccc(O)cc2)cs1	-230.8*
COC(=O)Cc1ccc2oc(-c3cccnc3)nc2c1	-63.5*
O=C(Nc1nnc(-c2ccco2)s1)C1CCCCC1	-95.3*
COC(=O)c1cccc(NC(=O)Nc2ccc(Cl)cc2Cl)c1	-102.7*
Cc1nnn(-c2nonc2N)c1C(=O)N/N=C/c1ccccc1O	67.8
O=C(COC(=O)c1cc(=O)[nH]c2ccccc12)Nc1nc(-c2ccccc2)cs1	-73.3*
O=C(c1nc2ccccc2[nH]1)c1ccccc1[N+](=O)[O-]	-73.7*
Nc1ccc2nc3c(c(Cl)c2c1)CCCC3	-88.4*
Cc1noc(C(=O)Nc2ccc(F)c(Cl)c2)c1Cl	-70.4*
Cc1ccc2c(c1C)NC(=O)CC(c1ccccc1O)=N2	-83.1*
CCOC(=O)c1cnc(SCc2ccccc2)nc1N	-183.2*
CCc1ccc(Nc2nnc(SCC(=O)Nc3cccnc3Cl)s2)cc1	-64.4*
Cc1cccc(NC(=O)COc2ccc(Br)cc2/C=N/O)c1	-166.6*
CCOC(=O)N1CCN(C(=O)CSCC(=O)Nc2nc(-c3ccc(C)cc3)cs2)CC1	-85.2*
O=C(Nc1ccc(Cl)cn1)Nc1ccccc1Cl	-87.0*
COc1ccc(-c2nnc(SCc3ccccc3F)o2)cc1OC	-66.2*
CCc1ccc(NC(=O)c2cc(C(C)C)on2)cc1	-102.5*
COc1ccccc1N1CCN(/N=C\c2ccccc2)CC1	-102.7*
CN(C)c1ccc(C(=S)NC2CCCCC2)cc1	-111.2*
O=C(N/N=C/c1cn(Cc2ccccc2)c2ccccc12)c1cc(O)cc(O)c1	62.1
SMILES	aSyn 5UTR act
Cc1c(OCC(=O)OC(C)(C)C)ccc2c3c(c(=O)oc12)CCC3	-61.6*
COCC1CCN(Cc2nc(-c3ccc4c(c3)OCO4)no2)C1 (stereo not given)	-114.4*
O=C(Nc1ccc(N2CCN(C(=O)c3cccs3)CC2)cc1)c1ccc([N+](=O)[O-])o1	105.9
COC(=O)c1c(C)[nH]c(C(=O)/C=C/c2ccccc2F)c1C	-244.6*
COCC(=O)Nc1c(C(=O)Nc2ccc3c(c2)OCO3)oc2ccccc12	-116.7*
O=C(Nc1ccc(Cl)cc1Cl)c1csc(-c2cccnc2)n1	-71.9*
Cc1ccc(-c2cc(-c3c(C)nn(C)c(=O)c3N)[nH]n2)cc1	-109.6*
CC(=O)[C@]1(O)Cc2c(O)c3c(c(O)c2[C@@H](O[C@H]2C[C@H](N)[C@H](O)[C@H](C)O2)C1)C(=O)c1ccccc1C3=O	110.1
COc1cccc(Nc2cc(C)c3ccccc3n2)c1	-62.7*
COc1cccc2cc(-c3nc4ccccc4[nH]3)c(=O)oc12	-157.2*
CCCN1CCC(NC(=S)Nc2ccc([N+](=O)[O-])cc2)CC1	-80.4*
CCCc1nn(C)c(C(=O)Nc2ccc3ccccc3c2)c1Cl	-203.9*
Cc1cc(-c2nnc(-c3cccc(Cl)c3)o2)no1	-170.8*
O=C(/C=C/Nc1ccc(Oc2ccccc2)cc1)c1ccco1	-200.9*
CC1C(=O)C(C)C(c2ccc(Cl)cc2)NC1c1ccc(Cl)cc1 (stereo not given)	68.5
O=C(/C=C/c1ccc(N2CCCCC2)c([N+](=O)[O-])c1)c1ccc(O)cc1	-463.5*
O=C(Nc1c(Cl)cccc1Cl)c1ccc(-c2ccccc2)cc1	-66.2*
CC(=O)NC(=S)Nc1ccc(NC(=O)COc2ccc(Cl)cc2Cl)cc1	-62.2*
COc1ccc(-c2cn3cc(C(F)(F)F)cc(Cl)c3n2)cc1	-196.9*
Cc1ccc(O)c(C(=O)/C=C/c2ccc3c(c2)OCCO3)c1	-82.4*
CC(=O)Nc1ccc(OS(=O)(=O)c2ccc([N+](=O)[O-])cc2)cc1	-115.0*
C/C(=N\Nc1ccc([N+](=O)[O-])cc1)c1ccco1	-179.5*
N/C(=N\OC(=O)c1ccco1)c1ccc(Br)cc1	-199.7*
CCOc1ccc(NC(=O)Nc2cccnc2)cc1	-141.4*
CCCc1cc(NC(=O)CCl)n(-c2ccccc2)n1	-79.4*
SMILES	aSyn 5UTR act
Cn1nc(C(=O)NC2CCCCC2)c2c1-c1ccccc1SC2	-98.0*
COCCCNC(=S)NNC(=S)Nc1ccc(F)cc1F	-105.9*
CCN=C1S/C(=C\c2ccc(Sc3ccc(Cl)cc3)o2)C(=O)N1CC	56.5
O=[N+]([O-])c1nn(-c2ccc3c(c2)OCCO3)n(O)c1=NCCC1=CCCCC1	-139.4*
Cc1ccc(/C=N/NC(=O)NC23CC4CC(CC(C4)C2)C3)o1	-83.4*
N/C(=N\OC(=O)COc1ccc(Cl)cc1Cl)c1cccnc1	-146.3*
Cc1cc2c(NCCc3ccccc3)ncnc2s1	-63.5*
CN(C)c1ccc(NC(=S)c2ccccn2)cc1	97.1
Cc1cccc2sc(N(CCN(C)C)C(=O)c3cc(Cl)sc3Cl)nc12	-85.3*
Cc1cc(NC(=O)Nc2ccccc2Cl)no1	-73.9*
